# From PubChem
# Pf growth 48h = P. falciparum growth inhibition at 48 hours (one generation); P. falciparum luciferase growth in erythrocytes, 48 h; AID 504832; Potency, µM (titrated, usually from 28.7 µM), without a hit: at the top dose activity change, negative = inhibition, usual class: inhibitors; 310,000 compounds, 5.9% hits
#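 Erythrocytes infected with P. falciparum carrying an integrated firefly luciferase reporter (2% hematocrit, 0.1% parasitemia final) were exposed to compounds in RPMI 1640 with 0.5% Albumax at 37 C, 5% CO2. Growth inhibition was scored as reduced luminescence.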
# AmpC inh detg = AmpC beta-lactamase inhibition with detergent present | P00811 | AmpC hydrolysis of nitrocefin, absorbance 480 nm, 0.01% Triton | Potency, µM (doses to about 114 µM), inactives show top-dose activity change, negative = inhibition, most hits filed as inhibitors | 370,000 compounds, 0.041% hits;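 note: 0% = no-compound wells and -100% = no-enzyme wells; nearly all actives have a fitted effect of over 25% in size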
# Target sequence (P00811 whole entry, looked up): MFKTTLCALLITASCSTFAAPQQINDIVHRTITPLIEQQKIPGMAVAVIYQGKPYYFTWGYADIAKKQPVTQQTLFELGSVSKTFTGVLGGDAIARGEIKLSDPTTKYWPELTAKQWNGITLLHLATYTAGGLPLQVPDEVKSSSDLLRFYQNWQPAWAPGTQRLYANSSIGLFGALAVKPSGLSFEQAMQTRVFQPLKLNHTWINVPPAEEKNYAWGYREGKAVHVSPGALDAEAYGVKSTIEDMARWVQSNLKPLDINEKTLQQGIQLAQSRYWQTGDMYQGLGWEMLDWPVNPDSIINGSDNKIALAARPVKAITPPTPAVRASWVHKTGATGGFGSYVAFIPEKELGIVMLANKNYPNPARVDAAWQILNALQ
#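 20 mM phosphate pH 7.0 + 0.01% (detergent screen) or 0.0001% Triton X-100; 5.3 nM AmpC reagent; cpd preinc 15 min RT; nitrocefin (800 uM stock) to start; A480 q20 s × 4 min; Activity was normalised to no-enzyme and no-compound control wells.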
# HCV inhibitor = blocks hepatitis C virus; Huh7.5.1 HCVcc-Cre infection, luciferase reporter, 44 h; Potency, µM (top dose mostly 41.8 µM), for the others: top-dose activity change, negative = inhibition, most hits filed as inhibitors; 340,000 compounds, 3.4% hits; AID 651820
#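 Whole-lifecycle infectious HCVcc-Cre system; cells 1,000/well, compound then virus (~0.5 moi) added 4 h after plating, 44 h culture. Luciferase read 15 sec following 15 min substrate incubation, room temp.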
# Pf growth 96h = P. falciparum growth inhibition at 96 hours. Potency, µM (top dose mostly 28.7 µM), inactives show top-dose activity change, negative = inhibition, usual class: inhibitors. AID 504834. 320,000 compounds, 6.9% hits. P. falciparum luciferase reporter growth, 96 h
#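 P. falciparum expressing integrated firefly luciferase, in erythrocytes at 2% hematocrit, 0.05% parasitemia, incubated with compounds 96 h at 37 C, 5% CO2. Growth inhibition read as loss of luminescence; two-generation exposure targets delayed-death apicoplast inhibitors.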
# AMA1-RON2 inh = inhibitors of Plasmodium falciparum AMA1-RON2 interaction; Potency, µM (series often up to 58.2 µM), inactives show top-dose activity change, negative = inhibition, actives largely listed as inhibitors; AID 720542; AlphaScreen AMA1-biotinylated RON2 peptide binding; 360,000 compounds, 0.2% hits;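 note: 0% = vehicle wells and -100% = peptide control; nearly all actives have a fitted effect of over 45% in size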
#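 AMA1 (3D7) with his tag at 25 nM final met compounds first, then biotinylated RON2 peptide at 25 nM; detection used donor plus acceptor beads, 10 µg/mL apiece, read by AlphaScreen after 30 min at room temperature.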
# AmpC inh no detg = inhibitors of E. coli AmpC beta-lactamase without detergent. AID 485341. AmpC nitrocefin hydrolysis, absorbance 480 nm, 0.0001% Triton. P00811. Potency, µM (top dose mostly 57.1 µM), for the others: top-dose activity change, negative = inhibition, actives largely listed as inhibitors. 330,000 compounds, 0.52% hits;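 note: plate controls were no compound for no effect and no enzyme for full effect; nearly all actives have a fitted effect of over 20% in size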
#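 20 mM phosphate pH 7.0 + 0.01% (detergent screen) or 0.0001% Triton X-100; 5.3 nM AmpC reagent; cpd preinc 15 min RT; nitrocefin (800 uM stock) to start; A480 q20 s × 4 min; Activity was normalised to no-enzyme and no-compound control wells.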
# * marks the source's active call; other numbers are inactive results; ? = inconclusive; / = not tested or not shown; [ ] = another dose, or the depositor's remark. A selection: hits, their analogues and other compounds. The true share with any hit is near 11%. Calls come from the whole dose curve; as a rule, active = well fitted curve in the direction sought with a large enough effect; inconclusive = small, poorly fitted or top-dose-only effect, or another doubt; inactive = no such curve, though single readings can be large; an effect the other way counts as inactive or inconclusive. Unless noted, % is set by controls: 0 for no effect and ±100 for the full control effect; potency is the fitted concentration of half-maximal effect.
SMILES,Pf growth 48h,AmpC inh detg,HCV inhibitor,Pf growth 96h,AMA1-RON2 inh,AmpC inh no detg
COc1ccc(-n2nc(C(=O)NCC(=O)N3CCN(C)CC3)c3ccccc3c2=O)cc1OC,-7.6%,0.8%,19.6%,129.9%,-7.1%,-0.2%
CCCCN(C)C(=O)C1CCN(c2ccc(S(=O)(=O)N3CCOCC3)cc2[N+](=O)[O-])CC1,?,-14.3%,?,9.28µM*,33.9%,163.7%
Cn1c(CNc2ccccc2O)nc2ccccc21,/,-11.6%,1.5%,9.28µM*,126.6%,-23.5%
O=C(CCCN1CCC(NC(=O)c2ccccc2)CC1)c1ccc(Cl)cc1,?,?,-12.5%,0.0%,4.2%,-16.7%
CCCCn1c(SCc2ccc(C(=O)OC)o2)nc2cc(S(N)(=O)=O)ccc21,?,?,2.51µM*,-0.3%,3.6%,-27.1%
CCN(CC)CCN(C(=O)c1c(F)cccc1F)c1nc2cc(C)cc(C)c2s1,?,1.6%,10µM*,?,-14.3%,158.9%
CCOC(=O)N1CCN(S(=O)(=O)c2cc(OCC(=O)NC3CCCCC3)c(C)cc2Cl)CC1,/,?,5.9%,0.657µM*,-19.2%,129.1%
CCN(CC)CCn1c(NS(=O)(=O)c2ccc(C)cc2)nc2ccccc21,-17.6%,5.0%,9.7%,10.4µM*,-6.0%[11.6 µM],-14.9%
CCN(CC(O)COCc1ccc(Cl)cc1)C1CCCCC1 (centres undefined),10.4µM*,-0.2%,?,?,0.0%,-4.0%
N#Cc1cccc(NC(=O)Cn2c3[n+](c4ccc(C(F)(F)F)cc42)CCCCC3)c1,5.22µM*,?,4.2%,0.828µM*,-4.6%,-1.8%
Clc1ccc(Nc2nc(-c3ccncc3)cs2)cc1,/,/,?,/,6.7%,/
Cc1cccc(-n2cc(CN3CCN(c4ccccn4)CC3)c(-c3cccc(F)c3)n2)c1,?,15.3%,4.5%,?,0.0%,28.2%
CCN(CC)S(=O)(=O)c1ccc(C(C)NCC(=O)Nc2ccccc2C(=O)NC2CC2)cc1 (centres undefined),10.4µM*,0.0%,?,?,0.5%,24.5%
Cc1ccc2c(c1)=C(c1ccccc1)N(O)CC(=O)N=2,-0.4%,-9.0%,24.1%,59.5%,12.0%,-10.9%
CCCn1c(-c2cc(OC)c(OC)c(OC)c2)nc2c1c(=O)[nH]c(=O)n2Cc1ccccc1,9.28µM*,?,?,?,10.4%,44.9%
Cc1c(C(=O)Nc2ccc(C(C)C)cc2)sc2nc3n(c(=O)c12)CCC3,/,-7.0%,/,/,/,/
COc1cccc(CNC(=O)c2ccc(Cl)c(NC3=NC4CS(=O)(=O)CC4S3)c2)c1 (centres undefined),1.0%,-2.3%,10.9%,2.62µM*,-12.4%,-11.7%
Cc1nc(NCc2ccco2)c2c(C)c(C)sc2n1,-7.7%,0.7%,10µM*,/,?,-5.5%
c1nnc(NC2=NCCCCC2)s1,31.0%,2.3%,6.6%,5.86µM*,2.7%,-12.3%
Cn1cc(CN2CCCC(C(=O)c3cc(F)ccc3F)C2)c2ccccc21 (centres undefined),?,7.7%,-19.0%,?,4.6%,14.1%
Cc1cc(C)cc(-n2ccn(CC(=O)Nc3cc(C)ccc3C)c(=O)c2=O)c1,/,16.4%,/,/,/,/
COc1cccc(C(=O)NC2=NC(c3ccccc3F)CC(=O)N2)c1 (centres undefined),/,0.4%,/,/,/,/
CO/N=C/c1ccc(Sc2ccc(C)cc2)c([N+](=O)[O-])c1,4.0%,-5.7%,?,/,0.0%,-29.6%
NC(=O)CC(NC(=O)c1ccccc1)c1ccc(N2CCN(c3ccccc3)CC2)c([N+](=O)[O-])c1 (centres undefined),-18.3%,-15.1%,?,14.7µM*,-2.9%,8.5%
CCCCn1c(=O)[nH]c(=O)c2c1nc(-c1ccc(-c3ccc(F)cc3)o1)n2C,-1.7%,?,27.3%,25.9%,-5.1%,-15.1%
SMILES,Pf growth 48h,AmpC inh detg,HCV inhibitor,Pf growth 96h,AMA1-RON2 inh,AmpC inh no detg
CCC(C)n1c(SCC(=O)NC(=O)c2cccn2C)nc2ccccc2c1=O (centres undefined),?,8.0%,?,?,-10.1%,-21.2%
CC1CCCCN1Cc1c(O)ccc2c(=O)c(-c3ccc(Cl)cc3)c(C(F)(F)F)oc12 (centres undefined),/,4.3%,/,/,/,/
COc1ccc2nc(NC(=O)CCc3ccc(OC)c(OC)c3)sc2c1,?,-0.3%,?,11.7µM*,-9.2%,-4.1%
O=C(c1ccco1)c1cn(CC(=O)N2CCCCC2)c2ccccc12,24.9%,3.6%,-2.3%,1.65µM*,-4.2%,-20.3%
Cc1ccc(NC(=S)c2nc3ccccc3[nH]2)c(C)c1,17.3%,-5.9%,-14.6%,-9.4%,35.4%[11.6 µM],-36.0%
COc1cc(C(=O)NCCSc2ccc(Cl)cc2)cc(OC)c1OC,?,-6.3%,?,?,9.7%,-6.2%
CCOC(=O)c1cc(OC(=O)c2ccc(Cl)cc2)n(-c2ccccc2)n1,/,-11.4%,/,/,/,/
COc1ccc(Cn2c(-c3ccc(OC)cc3)nc3c(c(=O)c4ccccc4n3C)c2=O)cc1,11.7µM*,-14.6%,-27.7%,9.28µM*,/,-26.7%
Cc1ccc2nc(COc3cccc(NC(=O)COc4ccc(F)cc4)c3)cc(=O)n2c1,/,-7.9%,/,/,/,/
Cc1cccc(NC(=O)c2ccc([N+](=O)[O-])cc2Cl)n1,35.5%,-6.0%,-5.9%,?,-10.9%,-34.6%
COc1cccc(CC2(CO)CCCN(Cc3[nH]c4ccc(C)cc4c3C)C2)c1 (centres undefined),9.28µM*,10.2%,?,5.86µM*,-8.3%,25.2%
CCOc1ccc(C(=O)Nc2ccc3c(c2)OCCO3)cc1OC,121.7%,-13.3%,?,50.9%,-4.9%,-34.8%
Cc1cccc(N2CCN(c3ccc(C(=O)O)cc3NC(=O)c3cccc(Cl)c3)CC2C)c1 (centres undefined),/,-0.9%,/,/,/,/
OC(CCCN1CCCCC1)(c1ccccc1)c1ccc(C(F)(F)F)cc1 (centres undefined),/,/,11.2µM*,/,3.0%,/
CC(NCC(=O)Nc1cc(S(=O)(=O)N2CCCCCC2)ccc1Cl)c1ccccc1 (centres undefined),?,4.7%,12.6µM*,?,?,-20.6%
Nc1ccc(Nc2nc(-c3ccncc3)cs2)cc1,-33.1%,1.2%,7.94µM*,/,-10.7%,-10.6%
COc1ccc(OCc2nc(N)nc(Nc3ccccc3OC)n2)cc1,1.0%,-16.4%,14.1µM*,8.0%,-3.9%,0.8%
